High-throughput results as filed in PubChem BioAssay.
MITF primary – human MITF inhibition, primary screen; inhibition, % at 2.6 µM; AlphaScreen MITF homodimerization, bead proximity signal; AID 1259374; hit rate 0.91% among 650,000; O75030; in the data active = inhibition above about 50%;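 note: 0% = vehicle wells with protein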
TEAD-YAP block – TEAD-YAP interaction inhibition; HEK-TIYL cells, TEAD-Gal4/YAP UAS-luciferase luminescence; AID 1259422; inhibition, % at 9.12 µM; hit rate 1.4% among 640,000; in the data active = inhibition above about 32%;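 note: 0% = median of test compound wells and 100% = reference inhibitor wells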
FBW7 act – activators of human E3 ligase FBW7. Q969H0. AlphaScreen FBW7–phospho-cyclin E peptide binding, activator screen. normalized activity (activation), % at 26.1 µM. hit rate 0.13% among 650,000. AID 1259310; in the data active = normalized activity above about 1.9%;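 note: purified mutant Fbw7 with reduced substrate affinity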
GPR151 activ – human GPR151 activation; Q8TDV0; PathHunter beta-arrestin GPR151 cells, luminescence; activation, % at 11.2 µM; hit rate 1% among 650,000; in the data active = activation above about 4.9%;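 note: 0% = median of compound wells and 100% = cells with positive control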
GPR151 confirm – confirmation of human GPR151 activators | shares compounds with GPR151 activ | GPR151 PathHunter beta-arrestin cells, luminescence, 90 min; % of EA-reagent control over plate median | activation, % at 11.2 µM | 6,700 tested, under 10 active | AID 1508609;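 active = mean percent activation across replicates above the confirmation screen cutoff of 4.91%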
GPR119 counter – counter-screen for GPR151 activators: effect on human GPR119. shares compounds with GPR151 activ. GPR119 PathHunter beta-arrestin cells, luminescence, 90 min; 0 = compound-well median, 100 = enzyme-acceptor control. activation, % at 11.2 µM. hit rate 0.3% among 6,700;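 active = mean percent activation in the counterscreen above 29.09%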;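 note: counterscreen on off-target GPR119 to flag nonselective hits from the GPR151 activator screen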
Target sequence (Q8TDV5 whole entry, looked up): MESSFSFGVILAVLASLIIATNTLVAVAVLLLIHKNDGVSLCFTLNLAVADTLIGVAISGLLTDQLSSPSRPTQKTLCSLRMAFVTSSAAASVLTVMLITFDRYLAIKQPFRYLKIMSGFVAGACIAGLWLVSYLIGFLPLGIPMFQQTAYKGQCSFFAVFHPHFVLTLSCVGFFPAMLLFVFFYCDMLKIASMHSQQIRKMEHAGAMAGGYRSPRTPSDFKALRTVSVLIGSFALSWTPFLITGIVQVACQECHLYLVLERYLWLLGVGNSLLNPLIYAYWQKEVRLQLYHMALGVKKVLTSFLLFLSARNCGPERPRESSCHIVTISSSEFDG
* = called active by the depositor; / = no result shown. Compounds with a hit are over-represented: about 3.4% of the library has one in this group of screens.

SMILES	MITF primary	TEAD-YAP block	FBW7 act	GPR151 activ	GPR151 confirm	GPR119 counter
COc1ccc(CNC(=O)c2cnn3c(C)c(Cc4cccc(Cl)c4)c(C)nc23)cc1	6.8	21.3	0.2	0.8	/	/
COc1ccc2[nH]c(C)c(Br)c(=O)c2c1	-2.9	5.9	0.0	6.4*	0.0	5.3
O=C(O)c1ccc(-c2cnc3ccc(NCCCO)nn23)cc1	11.9	0.1	0.2	-0.4	/	/
c1ccc(-n2cnc3c(Nc4ccc(N5CCOCC5)cc4)nc(-c4ccc(N5CCOCC5)nc4)nc32)cc1	2.9	2.2	0.2	0.2	/	/
CCCN1CCCc2cc(CN3CCc4nnc(C(C)NC(=O)C(C)C)n4CC3)ccc21 (configuration not stated)	-0.7	3.4	0.0	1.1	/	/
COc1ccc(CSc2nc(N)cc(=O)[nH]2)cc1	-0.7	-0.8	0.0	-0.6	/	/
COCCCNCCCOc1ccc(Cl)cc1C(C)(C)C	48.1	-10.4	-0.1	-0.1	/	/
NNc1nc(N2CCOCC2)nc(N(c2ccccc2)c2ccccc2)n1	10.4	8.4	0.1	9.0*	0.4	5.8
CCOc1ccc(CN2CCN(c3ccccn3)CC2)cc1	25.2	11.3	-0.1	-0.2	/	/
CO/C(=N\S(=O)(=O)c1ccc(Cl)cc1)c1ccccc1	16.9	-6.1	0.0	5.9*	-1.1	-11.0
COc1ccc(C(C)n2c(C)c3c(C)nnc(C)c3c2C)cc1 (configuration not stated)	-9.5	-13.0	0.8	11.3*	0.2	-0.9
O=C(Cn1nc(-c2ccc3c(c2)OCCO3)ccc1=O)NC1CCCC1	4.7	-2.0	0.0	-1.4	/	/
CCCNc1nc(Nc2nc3ccccc3n2C)nc2c1ncn2-c1ccsc1	2.8	7.8	-0.2	-1.2	/	/
CC(C)c1ccc(CN(C(=O)c2cc3ccccc3oc2=O)C2CCS(=O)(=O)C2)cc1 (configuration not stated)	4.4	-12.9	0.2	5.6*	0.4	4.2
O=C(CN1CC(=O)N2CCCC2C1=O)NCCc1ccc(Cl)cc1 (configuration not stated)	-2.4	-3.2	0.0	7.8*	-0.5	-2.1
Cc1cc(C)c2[nH]c(=O)c(CN(CCCO)Cc3nnnn3CCc3ccccc3)cc2c1	10.2	13.8	0.6	6.0*	1.2	9.1
CN(C(=O)Cc1ccccc1)N(C)C(=O)Cc1ccccc1	-2.8	-4.2	0.0	5.0*	-0.3	9.2
COc1ccc(-c2nc(C(=O)Nc3cc(OC)c(OC)c(OC)c3)cs2)cc1	1.8	13.6	1.1	-0.4	/	/
Cc1cccc(NC(=O)CCC2CCN(C(=O)Cc3ccsc3)CC2)c1	15.7	-6.7	0.0	5.2*	-0.1	0.8
CCc1ccc(-n2c(SCc3cc(=O)n4c(C)cccc4n3)nc3[nH]ncc3c2=O)cc1	0.7	-6.7	0.0	5.8*	0.6	10.9
CCOc1ccc(NC(=O)CC2S/C(=N\N=C(/C)c3ccc(Cl)cc3)NC2=O)cc1 (configuration not stated)	5.3	3.7	0.2	6.7*	0.1	-9.4
CC(C)n1c(-c2cccc(N)c2)nc2c(NCCCN3CCCC3=O)ncnc21	-13.0	-0.2	-0.2	0.1	/	/
COc1ccc(OC)c(/C=N/NC(=O)c2[nH]ncc2Br)c1	12.3	-33.2	0.5	-1.7	/	/
O=C(CNCc1cccnc1)Nc1ccc(OC(F)(F)F)cc1	-8.1	1.3	0.0	-1.1	/	/
CC(c1ccccc1)N1CC(C(=O)N2CCN(c3ccc(F)cc3)CC2)CC1=O (configuration not stated)	3.7	2.4	0.0	5.2*	-0.7	-16.5
SMILES	MITF primary	TEAD-YAP block	FBW7 act	GPR151 activ	GPR151 confirm	GPR119 counter
Cc1ccc(C2=CC(c3ccc(Cl)cc3)n3nc(CCCO)nc3N2)cc1 (configuration not stated)	15.7	6.7	0.3	-0.5	/	/
COCCNC(=O)/C(C#N)=C/C=C/c1ccccc1	6.4	-13.6	0.0	6.0*	2.8	0.5
CC1=C(NCc2ccccc2)CCC1=O	12.4	7.3	0.1	6.0*	-0.6	-4.2
O=C(c1ccc2cc[nH]c2c1)N1CCN(C(=O)C(c2ccccc2)c2ccccc2)CC1	7.8	10.0	-0.1	5.6*	-0.7	-11.6
CC1=C(C#N)C(Nc2nc3ccccc3s2)(C(F)(F)F)C(=O)N1 (configuration not stated)	11.4	4.6	0.1	0.2	/	/
C/C(=N\Nc1ccccc1Cl)c1ccccn1	-1.3	-46.1	-0.1	-1.7	/	/
COc1ccc2[nH]c3ccc([N+](=O)[O-])cc3c(=O)c2c1	-7.0	12.5	0.1	5.7*	-0.2	-4.7
COc1ccc(NC(=O)N2CCC(CN3CCOCC3)CC2)cc1OC	5.3	5.5	0.4	6.9*	0.8	6.5
O=C(CN1CC(=O)N2CCCC2C1=O)NCc1cccc(Cl)c1 (configuration not stated)	-3.2	-8.0	0.0	10.4*	-0.6	-10.1
Cc1ccccc1C(=O)N/N=C/c1ccc(OCC(=O)N2CCCCC2)cc1	12.5	4.2	0.4	6.7*	1.1	7.8
CCOc1ccc(C2=C/C(=C/c3cccs3)C(=O)O2)cc1	4.1	0.7	-0.2	5.8*	-0.6	12.3
O=C1C(=O)N(Cc2cc(C(F)(F)F)cc(C(F)(F)F)c2)c2ccccc21	-2.9	0.7	0.6	-0.5	/	/
CCCCNC(=O)CC1Nc2c3ccccc3nc(=S)n2C1=O (configuration not stated)	14.0	-5.3	-0.1	9.6*	-1.8	-14.5
COc1ccc([N+](=O)[O-])cc1NC(=O)c1sc2ncnc(N3CCC(C)CC3)c2c1C	-2.4	-1.2	0.1	12.5*	0.1	5.8
Cc1nn(C)c(C)c1-c1nc(C(=O)NC2CCN(Cc3ccccc3)CC2)cs1	8.2	-15.7	0.2	8.7*	-0.2	-6.9
CCOc1ccc(NC(=O)c2ccc(C(=O)Nc3ccc(OCC)cc3)cc2)cc1	8.1	-6.0	-0.2	3.0	/	/
CCCCOc1ccc(C(=O)N2CCC3(CC2)CC(=O)c2ccccc2O3)cc1	-0.8	-10.0	-0.2	-0.4	/	/
Cc1cc(NCc2cccc(C(F)(F)F)c2)nc(NC2CCN(Cc3ccccc3)CC2)n1	-5.3	9.9	-0.2	-2.0	/	/
CC(=O)c1ccc(OCC(=O)NCC2CCC3(CCN(Cc4cccnc4)CC3)O2)cc1 (configuration not stated)	35.2	-6.2	-0.2	0.2	/	/
COc1ccc(-c2noc(N3CCC(C(=O)NCCCN4CCCC4=O)CC3)n2)cc1	2.9	4.8	-0.1	-0.9	/	/
CCOc1cc(C(NC(=O)C(C)C)c2cc([N+](=O)[O-])c3cccnc3c2O)ccc1O (configuration not stated)	34.9	8.9	-0.6	1.0	/	/
O=C(CSc1nc2ccccc2o1)Nc1ccccc1C(F)(F)F	9.5	-16.5	0.1	5.2*	1.5	4.7
COc1cc(OC)c(/C=C2/NC(=O)N(Cc3ccc(F)cc3)C2=O)c(OC)c1	-0.3	-5.8	-0.1	6.2*	0.6	-2.0
